# According to the supplement of paper PMC12282887:
# ± gives the standard deviation of the averaged measurements.
# Tested on: E. coli BW25113 robp lux reporter
# Experiment: promoter activity interaction Z-score (Lux/OD deviation from empty-vector control); higher = stronger promoter induction by the compound
# Settings: 0.25 µg/ml; genetic background: Δrob
# Outline: (§1)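 In 384-well plates, 40 µl LB Lennox cultures of E. coli BW25113 with low-copy luxCDABE promoter reporters grew at 37°C. Optical density at 600 nm and light output were recorded every 30 min for 12 h, with windows of 0–8 h for wild type and 1–9 h for deletion strains, and wells under 10% of the median growth value were left out. Each value is a Z-transformed residual of growth-normalised luminescence fitted against a control.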
row,Structure (SMILES),promoter activity interaction Z-score
1,C/C(=C\C(=O)OCCCCCCCCC(=O)O)C[C@@H]1OC[C@H](C[C@@H]2O[C@H]2[C@@H](C)[C@H](C)O)[C@@H](O)[C@H]1O [Pseudomonic acid],0.357 ± 0.37
2,N=C(NCCCCCCNC(=N)NC(=N)Nc1ccc(Cl)cc1)NC(=N)Nc1ccc(Cl)cc1 [Chlorhexidine],0.48 ± 0.31
3,CO[C@@]12[C@H](COC(N)=O)C3=C(C(=O)C(C)=C(N)C3=O)N1C[C@@H]1N[C@@H]12 [Mitomycin C],0.453 ± 0.084

# Same assay, conditions: 0.25 µg/ml; genetic background: ΔsoxS
row,Structure (SMILES),promoter activity interaction Z-score
1,C/C(=C\C(=O)OCCCCCCCCC(=O)O)C[C@@H]1OC[C@H](C[C@@H]2O[C@H]2[C@@H](C)[C@H](C)O)[C@@H](O)[C@H]1O [Pseudomonic acid],0.316 ± 0.48
2,N=C(NCCCCCCNC(=N)NC(=N)Nc1ccc(Cl)cc1)NC(=N)Nc1ccc(Cl)cc1 [Chlorhexidine],0.422 ± 0.89
3,CO[C@@]12[C@H](COC(N)=O)C3=C(C(=O)C(C)=C(N)C3=O)N1C[C@@H]1N[C@@H]12 [Mitomycin C],-0.883 ± 0.36

# Tested on: E. coli BW25113 soxSp lux reporter
# Experiment: as above
# Settings: 0.13 µg/ml; genetic background: wild type
# Outline: as §1
row,Structure (SMILES),promoter activity interaction Z-score
1,N=C(NCCCCCCNC(=N)NC(=N)Nc1ccc(Cl)cc1)NC(=N)Nc1ccc(Cl)cc1 [Chlorhexidine],0.0248 ± 0.062
2,CCN1CCN(C(=O)N[C@@H](C(=O)N[C@@H]2C(=O)N3[C@@H]2SC(C)(C)[C@@H]3C(=O)O)c2ccccc2)C(=O)C1=O [Piperacillin],-0.0137 ± 0.014
3,CO[C@@]12[C@H](COC(N)=O)C3=C(C(=O)C(C)=C(N)C3=O)N1C[C@@H]1N[C@@H]12 [Mitomycin C],-0.0775 ± 0.16

# Same assay, conditions: 0.13 µg/ml; genetic background: ΔmarA
row,Structure (SMILES),promoter activity interaction Z-score
1,N=C(NCCCCCCNC(=N)NC(=N)Nc1ccc(Cl)cc1)NC(=N)Nc1ccc(Cl)cc1 [Chlorhexidine],0.0401 ± 0.18
2,CCN1CCN(C(=O)N[C@@H](C(=O)N[C@@H]2C(=O)N3[C@@H]2SC(C)(C)[C@@H]3C(=O)O)c2ccccc2)C(=O)C1=O [Piperacillin],-0.056 ± 0.022
3,CO[C@@]12[C@H](COC(N)=O)C3=C(C(=O)C(C)=C(N)C3=O)N1C[C@@H]1N[C@@H]12 [Mitomycin C],-0.0258 ± 0.096

# Same assay, conditions: 0.13 µg/ml; genetic background: Δrob
row,Structure (SMILES),promoter activity interaction Z-score
1,N=C(NCCCCCCNC(=N)NC(=N)Nc1ccc(Cl)cc1)NC(=N)Nc1ccc(Cl)cc1 [Chlorhexidine],-0.0238 ± 0.042
2,CCN1CCN(C(=O)N[C@@H](C(=O)N[C@@H]2C(=O)N3[C@@H]2SC(C)(C)[C@@H]3C(=O)O)c2ccccc2)C(=O)C1=O [Piperacillin],-0.105 ± 0.013
3,CO[C@@]12[C@H](COC(N)=O)C3=C(C(=O)C(C)=C(N)C3=O)N1C[C@@H]1N[C@@H]12 [Mitomycin C],-0.0896 ± 0.043

# Same assay, conditions: 0.13 µg/ml; genetic background: ΔsoxS
row,Structure (SMILES),promoter activity interaction Z-score
1,N=C(NCCCCCCNC(=N)NC(=N)Nc1ccc(Cl)cc1)NC(=N)Nc1ccc(Cl)cc1 [Chlorhexidine],0.276 ± 0.16
2,CCN1CCN(C(=O)N[C@@H](C(=O)N[C@@H]2C(=O)N3[C@@H]2SC(C)(C)[C@@H]3C(=O)O)c2ccccc2)C(=O)C1=O [Piperacillin],-0.0509 ± 0.17
3,CO[C@@]12[C@H](COC(N)=O)C3=C(C(=O)C(C)=C(N)C3=O)N1C[C@@H]1N[C@@H]12 [Mitomycin C],-0.0792 ± 0.22

# Same assay, conditions: 0.25 µg/ml; genetic background: wild type
row,Structure (SMILES),promoter activity interaction Z-score
1,C/C(=C\C(=O)OCCCCCCCCC(=O)O)C[C@@H]1OC[C@H](C[C@@H]2O[C@H]2[C@@H](C)[C@H](C)O)[C@@H](O)[C@H]1O [Pseudomonic acid],-0.0625 ± 0.032
2,N=C(NCCCCCCNC(=N)NC(=N)Nc1ccc(Cl)cc1)NC(=N)Nc1ccc(Cl)cc1 [Chlorhexidine],0.0242 ± 0.039
3,CO[C@@]12[C@H](COC(N)=O)C3=C(C(=O)C(C)=C(N)C3=O)N1C[C@@H]1N[C@@H]12 [Mitomycin C],0.185 ± 0.009

# Same assay, conditions: 0.25 µg/ml; genetic background: ΔmarA
row,Structure (SMILES),promoter activity interaction Z-score
1,C/C(=C\C(=O)OCCCCCCCCC(=O)O)C[C@@H]1OC[C@H](C[C@@H]2O[C@H]2[C@@H](C)[C@H](C)O)[C@@H](O)[C@H]1O [Pseudomonic acid],-0.0981 ± 0.09
2,N=C(NCCCCCCNC(=N)NC(=N)Nc1ccc(Cl)cc1)NC(=N)Nc1ccc(Cl)cc1 [Chlorhexidine],0.138 ± 0.13
3,CO[C@@]12[C@H](COC(N)=O)C3=C(C(=O)C(C)=C(N)C3=O)N1C[C@@H]1N[C@@H]12 [Mitomycin C],-0.158 ± 0.067

# Same assay, conditions: 0.25 µg/ml; genetic background: Δrob
row,Structure (SMILES),promoter activity interaction Z-score
1,C/C(=C\C(=O)OCCCCCCCCC(=O)O)C[C@@H]1OC[C@H](C[C@@H]2O[C@H]2[C@@H](C)[C@H](C)O)[C@@H](O)[C@H]1O [Pseudomonic acid],0.0456 ± 0.03
2,N=C(NCCCCCCNC(=N)NC(=N)Nc1ccc(Cl)cc1)NC(=N)Nc1ccc(Cl)cc1 [Chlorhexidine],0.236 ± 0.22
3,CO[C@@]12[C@H](COC(N)=O)C3=C(C(=O)C(C)=C(N)C3=O)N1C[C@@H]1N[C@@H]12 [Mitomycin C],0.12 ± 0.092

# Same assay, conditions: 0.25 µg/ml; genetic background: ΔsoxS
row,Structure (SMILES),promoter activity interaction Z-score
1,C/C(=C\C(=O)OCCCCCCCCC(=O)O)C[C@@H]1OC[C@H](C[C@@H]2O[C@H]2[C@@H](C)[C@H](C)O)[C@@H](O)[C@H]1O [Pseudomonic acid],-0.226 ± 0.46
2,N=C(NCCCCCCNC(=N)NC(=N)Nc1ccc(Cl)cc1)NC(=N)Nc1ccc(Cl)cc1 [Chlorhexidine],0.165 ± 0.005
3,CO[C@@]12[C@H](COC(N)=O)C3=C(C(=O)C(C)=C(N)C3=O)N1C[C@@H]1N[C@@H]12 [Mitomycin C],-0.0761 ± 0.073
